A selection: hits, their analogues and other compounds. The true share with any hit is near 6.6%.
HT1080NT lethal = kills 2HG-producing HT-1080-NT fibrosarcoma cells; Potency, µM (highest dose often 46.1 µM), most hits filed as cytotoxic; AID 686970; HT-1080-NT fibrosarcoma viability, CellTiter-Glo ATP luminescence, 48 h; 360,000 compounds, 1.6% hits;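 also: NT is the 2HG producing partner of a matched IDH1 knockdown line; nearly all actives have a fitted effect of over 55% in size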
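HT-1080-NT fibrosarcoma cells (2HG-overproducing), 750 cells/well in RPMI with 5% FBS, dosed after 2 h and incubated 48 h at 37C. CellTiter-Glo luminescence normalized to DMSO and no-cell wells; concentration-response curves fitted and classed.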
KB-3-1 cytotox = kills parental KB-3-1 adenocarcinoma cells; Potency, µM (top dose mostly 46.1 µM), usual class: cytotoxic; 400,000 compounds, 1.4% hits; KB-3-1 viability, CellTiter-Glo ATP luminescence, 72 h; AID 1347075; also: nearly all actives have a fitted effect of over 60% in size
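Screening of KB-3-1 cells (DMEM, 10% FBS, phenol-red free) ran from lowest to highest compound concentration; after 72 h at 37 °C viability was read luminescently and curves fitted.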
KB-V1 cytotox = kills drug-selected multidrug resistant KB-V1 cells. Potency, µM (series often up to 46.1 µM), actives largely listed as cytotoxic. KB-V1 MDR cells viability, CellTiter-Glo, 72 h. AID 1347076. 400,000 compounds, 3.4% hits; also: nearly all actives have a fitted effect of over 60% in size
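Readout: CellTiter-Glo luminescence, 10 min after addition. Cells: KB-V1 MDR subline, 72 h at 37 degrees C with compound. Analysis: corrected, normalized data fitted to concentration-effect curves.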
HT1080 IDH1KD tx = HT-1080 IDH1 knockdown cell toxicity (counter line). Potency, µM (doses to about 46.1 µM), usual class: cytotoxic. HT-1080 IDH1 knockdown viability, ATP luminescence, 48 h. 360,000 compounds, 2% hits
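Cytotoxicity counter-line: IDH1KD HT-1080, 48 h, CellTiter-Glo. Curves classed by r2, magnitude and activity.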
TGFb SMAD3 inh = inhibitors of TGF-b signaling; HepG2 CAGA-GFP TGF-b/SMAD3 reporter, GFP fluorescence, 18 h; TGF-beta stimulated, 500 pg/mL final; Potency, µM (highest dose often 46.1 µM), usual class: inhibitors; 410,000 compounds, 1.2% hits; also: nearly all actives have a fitted effect of over 65% in size
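GFP signal (ex488/em500-530) from TGF-beta-stimulated HEPG2 CAGA-GFP cells, 500 pg/mL final, 18 h at 37 degrees C in DMEM plus 1% FBS, normalized to unstimulated and DMSO-stimulated controls.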
HepG2 tox = HepG2 cytotoxicity, counter-screen for TGF-b inhibitors; HepG2 CAGA-GFP viability, ATP luminescence, 18 h; Potency, µM (series often up to 46.1 µM), usual class: cytotoxic; 410,000 compounds, 0.76% hits
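CellTiter-Glo luminescence gave cytotoxicity after 18 hours at 37 degrees C. The cells were HepG2 CAGA-GFP in 1% FBS DMEM, stimulated with 500 pg/mL TGF-beta after compound addition. %Activity was normalised to no-cell wells (complete cell-killing) and DMSO (no toxicity), and curves were fitted and classified.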
A number is an active result; - = inactive; ? = inconclusive; . = no result shown; [ ] = remark or other dose. Calls follow the shape of the dose curve; as a rule, active = well fitted curve in the direction sought with a large enough effect; inconclusive = small, poorly fitted or top-dose-only effect, or another doubt; inactive = no such curve, though single readings can be large; an effect the other way counts as inactive or inconclusive.

SMILES | HT1080NT lethal | KB-3-1 cytotox | KB-V1 cytotox | HT1080 IDH1KD tx | TGFb SMAD3 inh | HepG2 tox
Cc1cc(C)c2c(=O)cc(C(=O)Nc3ccc(S(=O)(=O)Nc4nc(C)cc(C)n4)cc3)oc2c1 | . | - | - | . | - | -
CCOC(=O)c1c(S(=O)(=O)N2CCC(C(=O)N3CCN(c4ccc(F)cc4)CC3)CC2)c(C)n(C)c1C | . | - | - | . | - | -
CCOC(=O)N1CCN(C(=O)CCCn2c(=S)[nH]c3ccccc3c2=O)CC1 | - | - | - | - | - | -
O=C(NNc1nc(-c2ccccc2)cs1)c1ccco1 | ? | - | - | - | ? | -
O=C(O)CCc1ccc(-c2ccc(Cl)cc2)n1-c1cccc(C(F)(F)F)c1 | . | - | - | . | ? | -
COC(=O)[C@@]1(Cc2ccc(F)cc2)[C@H]2c3cc(C(=O)N4CCCC4)n(CCO)c3C[C@H]2CN1C(=O)c1ccccc1 | - | - | - | - | - | -
C=CCc1cccc(/C=N/NC(=O)CNc2ccccc2OC)c1O | ? | ? | ? | 18µM | 13µM | -
CC1(C(=O)Nc2ccc3c(c2)OCCO3)CCN1Cc1ccc2ccccc2c1 (centres undefined) | ? | ? | 21µM | ? | ? | -
Cc1cccc(CSc2nc3c(c(=O)[nH]2)C(c2cccc(O)c2)CC(=O)N3)c1 (centres undefined) | . | ? | - | . | ? | -
CCCCC(CC)CN=C(N)NC(N)=NCCCCCCN=C(N)NC(N)=NCC(CC)CCCC (centres undefined) | 7.31µM | ? | ? | 23.1µM | ? | 11.2µM
Cc1nn(C(=O)c2ccc(Br)cc2)c(C)c1S(=O)(=O)N1CCOCC1 | . | - | - | . | - | -
CN(C)c1ccc(/C=C/c2cc(Cl)nc3ccccc23)cc1 | . | ? | 13µM | . | ? | -
Cc1ccc(NC(=O)C2(C)Cc3ccccc3C(=O)O2)c(C)c1 (centres undefined) | . | - | ? | . | - | -
COC(=O)c1ccc2c(c1)C(NC(C)=O)CCc1cc(OC)c(OC)c(OC)c1-2 (centres undefined) | 0.0065µM | 0.146µM | 0.82µM | ? | ? | -
CCn1c(CN2CCN(C)CC2)nc2cc(NC(=O)c3ccc([N+](=O)[O-])cc3)ccc21 | . | - | ? | . | ? | -
Cc1oc(-c2ccccc2Cl)nc1CSCC(=O)NC1CC1 | - | - | 13µM | - | - | -
CCOC(=O)/C(=C/c1c(C)n(C)c2ccc([N+](=O)[O-])cc12)C(C)=O | 16µM | 23µM | ? | ? | 16µM | -
CCC(COC)NCc1cn(-c2ccc(OC)cc2)nc1-c1cccc(F)c1 (centres undefined) | ? | - | 5.2µM | ? | - | -
Nc1cc(N)nc(SCCOc2ccccc2F)n1 | - | - | 23µM | - | - | -
Cc1ccc(C)c(NS(=O)(=O)c2ccc(OCC(=O)N3CCCC3)cc2)c1 | - | - | 20.6µM | - | - | -
CCc1nnc(N2CCN(c3ncnc4c3oc3ccccc34)CC2)s1 | - | - | - | ? | - | -
COc1ccc(-c2cc(C(=O)NCc3ccco3)c3ccccc3n2)cc1OC | - | ? | ? | - | - | 0.5µM
CCOC(=O)c1cnc2ccc(C)cc2c1NCCc1ccc(OC)c(OC)c1 | . | - | ? | . | 11.2µM | -
CC1C(=O)N(Cc2cn(CC3CCCCC3)nn2)CCS(=O)(=O)N1Cc1ccc(-c2ccc(Cl)cc2)cc1 (centres undefined) | ? | ? | 18.4µM | 16.4µM | ? | -
O=C(O)c1ccccc1OC1=NS(=O)(=O)c2ccccc21 | . | ? | - | . | . | .
SMILES | HT1080NT lethal | KB-3-1 cytotox | KB-V1 cytotox | HT1080 IDH1KD tx | TGFb SMAD3 inh | HepG2 tox
CN(C)c1ccc(/C=C/c2cc(N(C)C)nc3ccccc23)cc1 | . | 0.58µM | 1.8µM | . | ? | -
COc1cc(Cl)c(C)cc1NC(=O)CN1CCN(C(=O)C2CC2)CC1 | - | - | 20.6µM | - | - | -
COC(=O)c1c(C)sc(-c2c(-c3cccc(OC)c3)[nH]c3c2c(=O)[nH]c(=O)n3C)c1O | . | - | - | . | - | -
CCOC(=O)NC(=O)/C(C#N)=N/Nc1c(F)cccc1F | - | - | ? | - | - | -
CC(C)Cn1c(O)c(N=NC(=O)c2cccc(S(=O)(=O)N3CCCCC3)c2)c2ccccc21 | - | ? | 2.06µM | - | ? | -
CCOC(=O)N1CCN(C(=O)CCCn2c(=S)[nH]c3ccc(Br)cc3c2=O)CC1 | - | - | 11.6µM | - | - | -
CC(C)c1ccc(NC(=O)Nc2nc(C(N)C3CCCCC3)cs2)cc1 (centres undefined) | ? | ? | ? | 20.6µM | 22.4µM | 10µM
Cc1cc(OCC(=O)Nc2ccncc2)cc(C)c1Br | - | ? | ? | 10.3µM | - | -
COc1ccc(CC(N)c2csc(Nc3nccc(C(F)(F)F)n3)n2)cc1 (centres undefined) | ? | - | - | ? | ? | -
c1ccc2c(c1)CCN(c1ncnc3c1[nH]c1ccccc13)C2 | ? | - | 9.2µM | ? | ? | -
O=C(NC1CCCC1)C1C(c2ccc(C(F)(F)F)cc2)=Nc2ccccc2N1C(=O)c1cc2ccccc2[nH]1 (centres undefined) | - | ? | 13µM | - | . | .
CC(C)NC(=O)Cn1c(SCC(=O)N2CCCCCC2)nc2ccccc21 | - | - | 14.6µM | - | - | -
Cc1ccc(C(=O)/C=C/C(=O)c2ccc(C)cc2)cc1 | - | - | - | 11.6µM | - | -
Cc1cc(C)n2ncc(C(=O)Nc3ccc4c(c3)CCC4)c2n1 | . | - | - | . | . | .
COc1ccccc1CNc1cc(-c2ccccc2)nc2nncn12 | . | - | - | . | ? | -
Cc1c(Nc2nc(-c3cccc([N+](=O)[O-])c3)cs2)c(=O)n(-c2ccccc2)n1C | - | - | - | - | - | -
COc1ccc(OCCN2CCC(C(=O)NC(c3ccc(Cl)cc3)c3ncccc3C)CC2)cc1 (centres undefined) | ? | - | - | 21µM | ? | -
COC(=O)c1ccccc1S(=O)(=O)N1CCC(c2nc3ccccc3o2)CC1 | - | - | 12µM | - | - | -
Cc1ccc(C)c(C(=O)CN2C(=O)c3ccccc3C2=O)c1 | - | - | - | - | - | -
CCOC(=O)N/N=C\c1ccc([N+](=O)[O-])o1 | - | - | ? | ? | ? | -
CCCNc1nc(N)nc(-c2cc(Cl)ccc2OC)n1 | - | - | - | -[9.24 µM] | - | -
Cc1ccc(S(=O)(=O)N(C)C)cc1NC(=S)NC12CC3CC(CC(C3)C1)C2 | - | - | - | - | ? | -
